Compound activity: PubChem, several laboratories
PLCg1 inh: PLC-gamma1 (human) inhibition, primary screen. inhibition, % at 12.2 µM. AID 720700. 0.84% of 370,000 active. P19174. purified PLC-gamma1, fluorogenic substrate, fluorescence; in the data active means inhibition above about 9.5%
PLCb3 inh: inhibitors of human phospholipase C beta3. Q01970. Purified PLC-beta3, fluorogenic substrate, fluorescence. inhibition, % at 12.2 µM. 0.18% of 370,000 active. AID 720704;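 further: 0% = median of compound wells on plate and 100% = full blocker control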
FAS TE block: blocks the thioesterase domain of human fatty acid synthase; recombinant FAS-TE, OMFH fluorogenic substrate, fluorescence endpoint; 0.67% of 360,000 active; inhibition, % at 15 µM; P49327;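 active means compounds whose normalised, plate-corrected inhibition of enzyme fluorescence in the single-dose primary screen is 50% or more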;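 further: 0% = DMSO with enzyme and 100% = substrate without enzyme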
Cardio protect: protects H9c2 cardiomyocytes from peroxide injury | H2O2 injury protection, ATPLite, 2 h | protection from H2O2 cell death, % at 20 µM | 0.63% of 360,000 active;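 active means compounds giving at least 50% protection of heart cells from peroxide-induced death in the single-dose screen, raw or plate-pattern-corrected value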;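 further: 0% = DMSO wells with peroxide and 100% = DMSO wells without peroxide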
PLCgamma1 ctr: counter-screen for PLC-beta3 inhibitors: inhibitors of human PLC-gamma1; 3.1% of 3,300 active; inhibition, % at 12.3 µM; purified PLC-gamma1, fluorogenic substrate, fluorescence; shares compounds with PLCg1 inh; AID 743258; in the data active means inhibition above about 9.5%
PLCbeta3 conf: human PLC-beta3 inhibition, confirmation; inhibition, % at 12.3 µM; shares compounds with PLCg1 inh; AID 743261; 1% of 3,300 active; purified PLC-beta3, fluorogenic substrate fluorescence
Numbers without * were called inactive; / = no result given. An excerpt weighted towards active compounds, which were near 2.2% of everything screened. Unless noted, no stated cut-off is given here; in the data, active means inhibition above about 11%; inactive means the rest.

SMILES | PLCg1 inh | PLCb3 inh | FAS TE block | Cardio protect | PLCgamma1 ctr | PLCbeta3 conf
CC1(c2nnnn2-c2ccc3c(c2)OCCO3)CSCC(=O)N1CCc1c[nH]c2ccccc12 (stereo unspecified) | 0 | 3 | / | / | / | /
Nn1c(SCC(=O)Nc2ccc(F)cc2)nnc1C1CCCCC1 | 0 | 5 | -6 | -2 | / | /
OC(CN1CCN(c2ncc(C(F)(F)F)cc2Cl)CC1)c1ccccc1 (stereo unspecified) | 13* | 2 | 8 | -5 | -6 | -4
Cc1nn(-c2ccccc2)c(Cl)c1C(=O)NNC(=O)c1ccncc1 | 3 | -3 | -3 | 4 | / | /
CCCC(C)C(=O)Nc1cccc(NC(C)=O)c1 (stereo unspecified) | 12* | 8 | -6 | -2 | -6 | -3
CCOC(=O)c1ccccc1NC(=O)c1cn(-c2ccc(C)c(C)c2)c(=O)c2ccccc12 | 9.9* | 2 | 31 | 19 | -3 | -4
Cc1c(N=C2Nc3cccc4cccc2c34)c(=O)n(-c2ccccc2)n1C | -37 | -50 | -86 | 4 | / | /
Clc1nc(Cl)nc(N(c2ccccc2)c2ccccc2)n1 | 9.6* | 6 | -11 | 1 | -5 | 0
CNCCCN1c2ccccc2CCc2ccccc21 | 10* | 3 | -1 | 11 | 5 | 0
Cc1ccc(OCCn2ccnc2)c([N+](=O)[O-])c1 | 13* | -1 | -8 | 6 | -1 | 0
CC(C)c1cc(=O)n2[nH]c(SCc3ccccc3Cl)nc2n1 | 13* | -5 | -7 | 3 | -3 | -2
COc1ccc(S(=O)(=O)N2CCN(CCOc3ccc(Br)cc3)CC2)cc1OC | 11* | -12 | 29 | -9 | 4 | 1
Cc1ccc2c(CN3CC(C)CC(C)C3)cc(=O)oc2c1C (stereo unspecified) | 11* | 5 | 23 | -10 | -8 | -7
C=CCOC(=O)COc1ccc2c(C)c(C)c(=O)oc2c1 | -46 | -58 | 18 | 17 | / | /
O=C(C1CCCN1S(=O)(=O)c1ccc([N+](=O)[O-])cc1)N1CCc2ccccc2C1 (stereo unspecified) | 1 | 4 | / | / | / | /
O=C(NCc1n[nH]c(=S)n1-c1cccc(C(F)(F)F)c1)c1ccc(S(=O)(=O)N2CCCCC2)cc1 | 12* | 3 | 4 | -8 | 1 | -4
Cc1ccc(-c2nnc(SC(C)C(=O)NCC3CCCO3)nc2-c2ccc(C)cc2)cc1 (stereo unspecified) | 1 | 0 | 8 | -8 | / | /
O=C(CN1C(=O)NC2(CCCCCCC2)C1=O)NCc1ccc(Cl)cc1 | 12* | -4 | 30 | -6 | -5 | -3
Cc1[nH]c(=O)[nH]c(=O)c1Sc1ccccc1[N+](=O)[O-] | 12* | 2 | -5 | 0 | -3 | -1
O=C(NNC(=O)c1csc(-c2cccnc2)n1)c1ccccc1 | 9.6* | -5 | -2 | 12 | -2 | 1
O=C(N/N=C/c1ccccc1)c1cc[n+]([O-])cc1 | -1 | -6 | -3 | 6 | / | /
O=S(=O)(c1ccccc1)c1cnn(-c2ccccc2)c1-c1ccc(F)cc1 | -2 | 15* | 24 | -4 | -6 | 13*
Cc1ccc(-c2nc3ccsc3c(=O)[nH]2)cc1 | 10* | 6 | -12 | -2 | -3 | 0
NC1(N2SC(S)=C3CCCC=C32)CCCCC1 | 0 | -4 | / | / | / | /
Clc1ncccc1OCc1ccccc1 | 0 | -4 | -1 | -6 | / | /
SMILES | PLCg1 inh | PLCb3 inh | FAS TE block | Cardio protect | PLCgamma1 ctr | PLCbeta3 conf
C=CCOc1ccc(/C(O)=C2/C(=O)C(=O)N(CCCN3CCOCC3)C2c2ccccc2)cc1 (stereo unspecified) | 11* | 1 | -4 | 7 | -4 | -2
N=c1c2c(-c3ccccc3)c(-c3ccccc3)n(CCc3ccccc3)c2ncn1C1CCC(O)CC1 (stereo unspecified) | -1 | -5 | / | / | / | /
Cc1[nH]c2ccccc2c1/C=N/Nc1nncn1N | 9.9* | 6 | -2 | -4 | -11 | -5
COC(=O)C1=C(C)N(Cc2ccccc2C(F)(F)F)C(=NCc2ccc(OC)cc2)NC1c1cccc(F)c1 (stereo unspecified) | 0 | 1 | / | / | / | /
Cc1c(N2C(=O)c3cccc4cccc(c34)C2=O)c(=O)n(-c2ccccc2)n1C | 9.8* | 12* | -10 | -4 | 14* | 5
O=C(NNC(=O)c1csc(-c2ccccc2)n1)c1ccccc1 | 4 | 11* | -4 | 29 | -10 | -5
CCCC(O)(c1ccc(OC)cc1)C(CN1CCOCC1)c1ccc(Cl)cc1 (stereo unspecified) | 11* | 1 | 20 | -6 | -1 | 4
Cc1cccc(NCC(=O)N/N=C\c2cccn2C)c1 | 11* | -6 | -3 | 4 | -249 | -1
O=C(c1ccc(F)cc1)n1ccc2ccc(-c3ccc4ccn(Cc5ccccc5)c4c3)cc21 | -62 | -90 | / | / | / | /
CCOC(=O)C1CCN(C(=O)COC(=O)/C=C/c2ccc([N+](=O)[O-])cc2)CC1 | 3 | -5 | 7 | -11 | / | /
CC(=C/C(=O)O)/C(=C/c1ccccc1)C(=O)O | 10* | 0 | -7 | 3 | -4 | 1
COc1ccc(C(=O)Nc2cccc(-c3nnc(-c4ccco4)o3)c2)cc1 | 0 | 1 | 10 | 30 | / | /
CCCNC(=O)C1(C)CCN(C(=O)c2ccc(C)c(F)c2)C1 (stereo unspecified) | 2 | 12* | -6 | -3 | -2 | 1
CCOC(=O)c1c(C)oc2cc(Br)c(OC)cc12 | 9.8* | 1 | 1 | -5 | -4 | -4
CCCCn1c(N)c(Sc2ccccc2[N+](=O)[O-])c(=O)[nH]c1=O | 4 | -2 | -2 | -4 | / | /
O=C(NCc1ccc(C(=O)N2CCOCC2)cc1)c1cccc(Br)c1 | 1 | 0 | / | / | / | /
Cc1cccc(NC(=O)c2nc[nH]c2C(=O)Nc2cccc(C)c2)c1 | 2 | -1 | -1 | -12 | / | /
CCC[C@H]1[C@H](N)CC[C@@]23CCCN2C(=O)CCC[C@@H]13 | 0 | 1 | / | / | / | /
CC[C@H](C)[C@@H](N)C(=O)NC[C@H]1O[C@@H](n2cnc3c(=O)[nH]c(N)nc32)[C@H](O)[C@@H]1O | 3 | 4 | -10 | 2 | / | /
O=C1NC(Cc2ccc(O)cc2)c2nc3cc(F)c(F)cc3c(=O)n2-c2cc3ccccc3cc21 (stereo unspecified) | -4 | -5 | 18 | 18 | / | /
